# According to PubChem BioAssay (NCI):
# The panel holds about 83,000 compounds, 20% with a hit somewhere; the sample as a whole holds those more often.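 Cells were grown in 96-well plates and exposed to the test compound at a single concentration for 48 hours; results are reported as percent growth, with values below 10 considered active.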 Unmarked numbers belong to inactive results. Active and inactive are the calls of the source.
# Experiments:
# Assay in all cases: NCI-60 one-dose screen, 48 h (100 = growth as untreated, 0 = no growth, -100 = all killed)
# Settings in all cases: 10 µM unless noted
# HCT-15 colon = test system: HCT-15 colon
# HT29 colon = test system: HT29 colon
# SNB-75 CNS = test system: SNB-75 CNS
# SNB-19 CNS = test system: SNB-19 CNS
# U251 CNS = test system: U251 CNS
# PC-3 prostate = test system: PC-3 prostate
# SK-MEL-5 melanoma = test system: SK-MEL-5 melanoma
# UACC-62 melanoma = test system: UACC-62 melanoma
# LOX IMVI melanoma = test system: LOX IMVI melanoma
# SK-MEL-28 melanoma = test system: SK-MEL-28 melanoma
Compound,growth (HCT-15 colon),growth (HT29 colon),growth (SNB-75 CNS),growth (SNB-19 CNS),growth (U251 CNS),growth (PC-3 prostate),growth (SK-MEL-5 melanoma),growth (UACC-62 melanoma),growth (LOX IMVI melanoma),growth (SK-MEL-28 melanoma)
Cc1ccc(Nc2cc(N)nc(N)n2)cc1,104%,103%,84.2%,110%,109%,98%,98.2%,97.2%,97.9%,105%
COC(=O)c1c(C)nc(C)c2c1C(=O)C(Br)=C(NCCCCO)C2=O,49.8%,19.5%,97.7%,75.3%,72.1%,62.5%,-53.4% (active),44.2%,50.2%,102%
O=C(Nc1ncc(Cc2ccccc2)s1)c1cc(-c2ccccc2)nc2ccccc12,94.7%,104%,92.6%,98.1%,98.2%,94.8%,98.8%,89.8%,86.7%,105%
COc1nc2ccccc2cc1/C=[N+](\[O-])c1ccccc1,19%,70%,73%,81.8%,56%,60.3%,73.4%,62.8%,40.1%,101%
CCOC(=O)c1c(C)n2c(=O)cc(C)c3c(OC(C)=O)c(OC(C)=O)cc1c32,41.2%,102%,74.1%,72%,50.9%,59.2%,50.3%,76.2%,42.4%,64.7%
O=C(CSc1nnc(-c2ccc(Cl)c(Cl)c2)n1-c1ccccc1)Nc1ccc(C(=O)/C=C/c2ccc(Cl)cc2)cc1,92.3%,85.9%,69.9%,94.1%,84%,62.5%,93.1%,76.7%,97.5%,104%
N#Cc1c(-c2ccc(F)cc2)cc(-c2cccc(Cl)c2)[nH]c1=O,58.1%,110%,-25.5% (active),42.7%,39.5%,72.7%,70.1%,40.9%,63.6%,83.9%
CC1=C(C(=O)OCc2ccccc2)C(c2ccc3c(c2)OCO3)n2c(nc3ccccc32)N1 (stereo not given),30.4%,14.4%,-6.67% (active),41.6%,36.3%,41.1%,25.5%,46.2%,34.6%,61.8%
O=S(=O)(Nc1ccc(Br)cc1)c1ccc(-c2cnc(C3CC3)o2)cc1,20.8%,13.9%,-6.53% (active),35.3%,24.9%,29.2%,19.2%,23.6%,45.9%,53.5%
CN1CCN(Cc2ccc(NC(=O)c3cncc(C#Cc4cnc(N)c5ncccc45)c3)cc2Cl)CC1,63.8%,52.4%,105%,106%,-64.6% (active),91.6%,78.4%,98.5%,86.5%,45.1%
O=C1c2cccnc2C(=O)c2c1c(C(=O)OCCCN1CCOCC1)c1ccccn21,-42.2% (active),-67.8% (active),-81.3% (active),9.22% (active),-70.7% (active),-0.15% (active),-94.9% (active),-40.7% (active),-29.1% (active),37.7%
COc1cc(C(=O)n2nc(NCCCc3ccccc3)c3cc(N)ccc32)cc(OC)c1OC,90.8%,91.8%,85.2%,101%,100%,79%,89.4%,92.2%,79.9%,96.4%
C=CC(=O)NCc1cccc(Nc2ncc(Br)c(NCCCNC(=O)C3CCC3)n2)c1,0.948% (active),-18.2% (active),-70.4% (active),3.56% (active),-2.33% (active),7.62% (active),-39.8% (active),-41.6% (active),-41.1% (active),-15.7% (active)
COc1cccc(C2C3=C(COC3=O)N(CCO)c3cc4c(cc32)OCCO4)c1 (stereo not given),2.89% (active),-30.7% (active),-14.1% (active),9.81% (active),2.46% (active),20.3%,-12.1% (active),24.8%,22.1%,38.7%
Cc1nc2ccccc2c(/C=C/c2ccc(Cl)cc2)c1C(=O)/C=C/c1ccccc1,-30.3% (active),-15.7% (active),39.7%,-16.2% (active),-74.3% (active),23.3%,13.7%,0.158% (active),-85.3% (active),8.62% (active)
CCOc1ccccc1NC(=O)CCC(=O)OC,105%,89.7%,75.7%,111%,105%,93.5%,99.7%,106%,102%,101%
O=c1c(/C=C/c2c(O)ccc3ccccc23)nnc2sc(-c3cccc([N+](=O)[O-])c3)nn12,29.1%,88.8%,51.7%,50%,0.449% (active),52.7%,65.2%,32.5%,33.7%,54.1%
COC12C=C/C(=C(/C(=O)OCc3ccccn3)C(=O)CCCCCCCCC3(OC)C=C/C(=C(/C(=O)OCc4ccccn4)C(=O)CCCCCCCC1)O3)O2,-37.5% (active),3.23% (active),1.28% (active),12.5%,-25.6% (active),-37.4% (active),-83.3% (active),-52.5% (active),-69.6% (active),-11.1% (active)
CO[C@]12C=C/C(=C(/C(=O)OCc3cccnc3)C(=O)CCCCCCCC[C@]3(OC)C=C/C(=C(/C(=O)OCc4cccnc4)C(=O)CCCCCCCC1)O3)O2,-78.5% (active),-32.3% (active),-79.6% (active),-90.5% (active),-64.2% (active),-51.6% (active),-92.9% (active),-82.5% (active),-82.3% (active),-86.3% (active)
COCCn1cc(-c2nc(-c3cc4cccnc4n3C)cs2)c2cc(OC)ccc21,32.1%,48.2%,47.7%,87.4%,59%,16.1%,26.7%,61.7%,38.2%,88.3%
N#CSCc1cc(Cl)c(CSC#N)cc1Cl,31.9%,40.6%,47.9%,89%,106%,75.8%,48.5%,71.1%,30.5%,87.9%
COC(=O)c1cc(-c2cc(OC)c(OC)c(OC)c2)[nH]c1N/N=C/c1c(Cl)cccc1Cl,60%,32.4%,3.41% (active),28.5%,14.1%,12%,58.7%,34.8%,19.2%,30.1%
CN(C)CCCN(CCC1CCCCC1)CCC1CCCCC1,15%,7.47% (active),62.2%,86.7%,12.3%,46.9%,-82.1% (active),-78.5% (active),5.93% (active),-97.8% (active)
CCCCCCCCNC(=O)[C@@H](N)CSCOC(C)=O,99.5%,89.4%,-17.3% (active),90.8%,102%,75.9%,48.7%,70%,44.4%,99.6%
C=C(c1ccc(OC)c(/C=C/C(=O)c2cc(OC)c(OC)c(OC)c2)c1)c1cc(OC)c(OC)c(OC)c1,-21.6% (active),0.495% (active),49.8%,-3.73% (active),-49.3% (active),31.5%,-69.3% (active),-70% (active),-87.3% (active),-77.3% (active)
CCOC(=O)CSc1nc2sc3c(c2c(=O)n1-c1ccccc1)CCCCC3,104%,102%,112%,89.2%,93.4%,109%,97.6%,99.5%,101%,112%
CCOC(=O)c1c2c(n3ccc(NC(=O)CCN4CCCC4)cc13)C(=O)c1ncccc1C2=O,-78.1% (active),-52.8% (active),-97.5% (active),-55.4% (active),-88.5% (active),-11.7% (active),68.6%,-12.4% (active),-73% (active),96.4%
